Assay results reported in PubChem BioAssay (NCATS).
Where “and” joins values, the source holds several entries; their conditions need not be identical. Equal entries are not always repeated. Records with an inconclusive call do not appear. Calls of active or inactive are those of the source. Unless noted, the call rests on the fitted dose curve; in most records, active means well fitted curve in the direction sought with a large enough effect; inconclusive means small, poorly fitted or top-dose-only effect, or another doubt; inactive means no such curve, though single readings can be large; an effect the other way counts as inactive or inconclusive.

Experiments:
[1] = target: Cellular tumor antigen p53 (Homo sapiens) (UniProt P04637); assay: Primary qHTS for small molecule compounds that upregulate eGFP-tagged delta133p53alpha (in N-terminal) cells. (AID 2060322); conditions: NCI-H358 eGFP-delta133p53alpha fluorescence, 24 h; activation: stronger effect = higher value; further: nearly all actives have a fitted effect of over 75% in size; further: potency means the concentration at half of the fitted maximal effect;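 on activation: cells pre-induced with doxycycline then dosed without doxycycline; series mostly up to about 56 µM; 0% = DMSO vehicle and 100% = reference activator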
Sequence of Cellular tumor antigen p53 (Homo sapiens) (P04637 whole entry, looked up): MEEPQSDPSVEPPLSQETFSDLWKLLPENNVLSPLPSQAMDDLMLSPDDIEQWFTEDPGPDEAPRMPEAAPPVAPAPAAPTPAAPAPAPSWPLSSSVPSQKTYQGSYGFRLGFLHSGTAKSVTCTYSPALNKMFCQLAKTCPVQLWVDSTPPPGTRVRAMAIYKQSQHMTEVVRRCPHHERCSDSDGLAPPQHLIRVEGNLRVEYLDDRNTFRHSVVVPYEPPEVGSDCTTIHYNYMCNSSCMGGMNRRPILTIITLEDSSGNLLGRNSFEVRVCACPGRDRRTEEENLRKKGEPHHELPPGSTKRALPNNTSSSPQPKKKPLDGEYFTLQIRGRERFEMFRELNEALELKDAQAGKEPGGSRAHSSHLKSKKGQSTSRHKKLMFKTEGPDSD
Method in brief: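 NCI-H358 cells pre-induced 24 h with 10 ng/ml doxycycline for eGFP-delta133p53alpha, plated dox-free and exposed 24 h at 37C to titrated compounds. Fixed, Hoechst-stained; gated GFP peak intensity by laser scanning cytometry, normalized to DMSO (0%) and 57.5 uM 5-azacytidine (100%).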

[2] = target: Aldehyde dehydrogenase, mitochondrial (Homo sapiens) (UniProt P05091); assay: qHTS for Inhibitors of the Aldehyde Dehydrogenase Family (ALDH2) Validation screens (AID 2061302; active means well fitted inhibition curve with a large enough effect; title and protocol of this record describe different tests; further: potency means the concentration at half of the fitted maximal effect)
[3] = target: Aldehyde dehydrogenase, mitochondrial (Homo sapiens) (UniProt P05091); assay: qHTS for Inhibitors of the Aldehyde Dehydrogenase Family (ALDH2) Confirmatory screens (AID 2061303; active means well fitted inhibition curve with a large enough effect; title and protocol of this record describe different tests; further: on the % scale 0 is the no-effect control and ±100 the full control effect; nearly all actives have a fitted effect of over 45% in size)
[4] = qHTS for Inhibitors of the Aldehyde Dehydrogenase Family (ALDH1A2, ALDH1A3, ALDH2, ALDH3A1) (AID 2061307); further: nearly all actives have a fitted effect of over 50% in size; on Potency: test system not described further here; potency means the concentration at half of the fitted maximal effect
[5] = target: Aldehyde dehydrogenase, mitochondrial (Homo sapiens) (UniProt P05091); assay: qHTS for Inhibitors of the Aldehyde Dehydrogenase Family (ALDH2) Primary screen (AID 2061308);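 further: plate controls were vehicle for no effect and reference inhibitor for full effect; nearly all actives have a fitted effect of over 55% in size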
[6] = target: Retinaldehyde dehydrogenase 3 (Homo sapiens) (UniProt P47895); assay: qHTS for Inhibitors of the Aldehyde Dehydrogenase Family (ALDH1A3) Validation screen (AID 2061312); further: on the % scale 0 is the no-effect control and ±100 the full control effect; nearly all actives have a fitted effect of over 45% in size
[7] = target: Retinaldehyde dehydrogenase 3 (Homo sapiens) (UniProt P47895); assay: qHTS for Inhibitors of the Aldehyde Dehydrogenase Family (ALDH1A3) Primary screen (AID 2061315);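 further: plate controls were DMSO vehicle for no effect and reference inhibitor for full effect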
[8] = target: Aldehyde dehydrogenase 1A1 (Homo sapiens) (UniProt P00352); assay: qHTS for Inhibitors of the Aldehyde Dehydrogenase Family (ALDH1A1) Confirmatory screens (AID 2061316); further: nearly all actives have a fitted effect of over 65% in size; further: potency means the concentration at half of the fitted maximal effect
[9] = target: Cellular tumor antigen p53 (Homo sapiens) (UniProt P04637); assay: Primary qHTS for small molecule compounds that upregulate eGFP-tagged delta133p53alpha (in C-terminal) cells. (AID 2060324);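 further: 0% = DMSO wells and 100% = 57.5 µM 5-azacytidine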
Method in brief: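 Concentration-response screen: compounds titrated onto pre-induced NCI-H358 D133p53a-eGFP cells, incubated one day, fixed with 3.5% PFA. Per-cell GFP peak intensity was gated, then normalized against intraplate controls.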

[10] = BET inhibitor-based combinations targeting novel dependencies in MECOM-rearranged (r) AML: OCI-AML3 cell line (AID 2202232); conditions: Potency: OCI-AML3 viability;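 further: series mostly up to about 46 µM; plate controls were DMSO vehicle wells for no effect and wells without cells for full effect; nearly all actives have a fitted effect of over 35% in size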
Method in brief: (§1)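 Luminescent ATP readout (CellTiter-Glo) after 48 hr drug exposure gives viability. Curves span 11 concentrations and are normalized to DMSO and empty wells. Activity is reported as area under the curve and its Z-transform within each cell line.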

[11] = BET inhibitor-based combinations targeting novel dependencies in MECOM-rearranged (r) AML: HNT-34 cell line (AID 2202234);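 further: plate controls were vehicle wells for no effect and cell-free wells for full effect; nearly all actives have a fitted effect of over 35% in size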
Method in brief: (§2)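 Luminescent ATP readout (CellTiter-Glo, 15 min at room temperature) after 48 hr drug exposure gave viability. Dose-response curves, normalized to DMSO and empty-well controls, were summarized as area under the curve and its mean-centred Z-score.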

[12] = BET inhibitor-based combinations targeting novel dependencies in MECOM-rearranged (r) AML: AML-194 cell line (AID 2202237;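 further: plate controls were vehicle wells for no effect and wells without cells for full effect; nearly all actives have a fitted effect of over 40% in size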)
Method in brief: as §1

[13] = target: Retinaldehyde dehydrogenase 3 (Homo sapiens) (UniProt P47895); assay: qHTS for Inhibitors of the Aldehyde Dehydrogenase Family (ALDH1A3) Confirmatory screens (AID 2061311); further: nearly all actives have a fitted effect of over 60% in size; further: potency means the concentration at half of the fitted maximal effect
[14] = target: Retinal dehydrogenase 2 (Homo sapiens) (UniProt O94788); assay: qHTS for Inhibitors of the Aldehyde Dehydrogenase Family (ALDH1A2) Confirmation screens (AID 2061314); further: potency means the concentration at half of the fitted maximal effect; nearly all actives have a fitted effect of over 65% in size
[15] = BET inhibitor-based combinations targeting novel dependencies in MECOM-rearranged (r) AML: SET-2 cell line (AID 2202231); conditions: SET-2 AML cells viability, CellTiter-Glo luminescence, 48 h; viability: stronger effect = lower value, series mostly up to about 46 µM;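 further: plate controls were DMSO treated cells for no effect and wells without cells for full effect; nearly all actives have a fitted effect of over 35% in size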
Method in brief: as §1

[16] = BET inhibitor-based combinations targeting novel dependencies in MECOM-rearranged (r) AML: MV-4-11 cell line (AID 2202233);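 further: plate controls were DMSO for no effect and blank wells for full effect; nearly all actives have a fitted effect of over 45% in size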
Method in brief: as §2

[17] = BET inhibitor-based combinations targeting novel dependencies in MECOM-rearranged (r) AML: UCSD-AML1 cell line (AID 2202235);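 further: series mostly up to about 46 µM; plate controls were DMSO vehicle wells for no effect and blank wells for full effect; nearly all actives have a fitted effect of over 40% in size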
Method in brief: as §2

[18] = BET inhibitor-based combinations targeting novel dependencies in MECOM-rearranged (r) AML: AML-191 cell line (AID 2202236;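 further: plate controls were vehicle wells for no effect and wells without cells for full effect; nearly all actives have a fitted effect of over 35% in size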)
Method in brief: as §1

CCOC(=O)c1cnc2c(cnn2CC)c1NN=C(C)C
inactive: activation [1] 11.7% and -44.5% | Potency [2] | Potency [3] | Potency [4]

COC(=O)C1=C(C)NC(C)=C(C(=O)OC)C1c1cccc(NC(=O)NCCCN2CCC(c3cccc(OC)c3)CC2)c1
inactive: Potency [2] | Potency [5] | Potency [6] | Potency [7]
active: Potency [1] 21.3 µM

Nc1ncnc2n[nH]c(Nc3ccc(F)cc3)c12
inactive: activation [1] 1% | Potency [2] | Potency [5] | Potency [6] | Potency [7]

Fc1ccc([C@@H]2CCNC[C@H]2COc2ccc3c(c2)OCO3)cc1
inactive: activation [1] 28.5% and -0.566% and 41.3% | Potency [2] | Potency [6]

Cc1cccc(C2CN(C)CCc3c2cc(O)c(O)c3Cl)c1 (stereo unspecified)
inactive: activation [1] -49.3% | Potency [2]

O=c1onc2cnc3ccccc3n12
inactive: activation [1] 14.8%
active: Potency [2] 6.31 µM | Potency [4] 0.0318 µM | Potency [8] 4 µM

C[C@](N)(Cc1ccc(O)c(O)c1)C(=O)O
inactive: activation [1] 3.95% and 1.83% and 6.56% | Potency [9] | Potency [10] | Potency [11] | Potency [12]

COC1=C(OC)C(=O)c2ccccc2C1=O
inactive: activation [1] -31% | Potency [2] | Potency [3] | Potency [4]
active: Potency [13] 0.712 µM | Potency [14] 2.52 µM

CC(=O)N[C@H](C(=O)O)C(C)(C)SN=O
inactive: activation [1] -54.1% | Potency [2]

CN1CCC2(CCN3CCc4c(oc5ccccc45)C3C2)N(C)C1=O (stereo unspecified)
inactive: activation [1] -14.7% | Potency [2] | Potency [3] | Potency [4] | Potency [13] | Potency [8]

c1ccc(CN2CCC3(CCCc4ccccc43)CC2)cc1
inactive: activation [1] -56.7% | Potency [2]

CC[C@@H]1Cc2cc(O)ccc2C2=C1c1ccc(O)cc1C[C@H]2CC
inactive: activation [1] -56% | Potency [2] | Potency [6]

CSc1nc(N)c2ncn([C@@H]3O[C@H](COP(=O)(O)OP(=O)(O)OP(=O)(O)O)[C@@H](O)[C@H]3O)c2n1
inactive: activation [1] 7.61% | Potency [2] | Potency [6]

O=C1Cc2c([nH]c3ccc(Br)cc23)-c2ccccc2N1
inactive: activation [1] -51% | Potency [2]

CC(=O)NC[C@H]1CN(c2ccc(N3CCOCC3)c(F)c2)C(=O)O1
inactive: activation [1] 20.9% and -21.5% and 0.955% | Potency [2] | Potency [5] | Potency [6] | Potency [7] | viability [15] 105% | Potency [10] | Potency [16] | Potency [11] | Potency [17] | Potency [18] | Potency [12]

N#CC(=C(\N)Sc1ccccc1N)/C(C#N)=C(/N)Sc1ccccc1N
inactive: activation [1] -29.9% | Potency [2]

CN(C)c1cc2c(Nc3ccc4c(cnn4Cc4ccccc4)c3)ncnc2cn1
inactive: activation [1] -35.7% | Potency [2] | Potency [3] | Potency [5] | Potency [6] | Potency [7] | Potency [8]
active: Potency [13] 10 µM | Potency [14] 0.283 µM

O=C1NC(=O)/C(=C/c2ccc3nccnc3c2)S1
inactive: activation [1] 18.2% | Potency [9] | viability [15] 113% | Potency [16] | Potency [11] | Potency [17] | Potency [12]

CC(C)(Sc1ccc(CCN(CCCCC2CCCCC2)C(=O)NC2CCCCC2)cc1)C(=O)O
inactive: activation [1] 26.5% and 1.67% and -32.7% | Potency [2] | Potency [5] | Potency [6] | Potency [7] | viability [15] 118% | Potency [16] | Potency [11] | Potency [17] | Potency [18] | Potency [12]

NC(N)=Nc1nc(CSCC/C(N)=N/S(N)(=O)=O)cs1
inactive: activation [1] -9.6% and 12.2% | Potency [2]

CC(C)(C)c1cc(/C=C(\C#N)C(N)=S)cc(C(C)(C)C)c1O
inactive: activation [1] 0.225% | Potency [2]

CCc1cccc(N(C)C(N)=Nc2cccc3ccccc23)c1
inactive: activation [1] 19.2% | Potency [2] | Potency [6]

CC(C)Cn1c(=O)n(C)c(=O)c2[nH]cnc21
inactive: activation [1] -30.3% | Potency [2] | Potency [6]

NCCCCCCCCCCN
inactive: activation [1] 28.3% | Potency [2] | Potency [6]

Brc1c(Br)c(Br)c2[nH]cnc2c1Br
inactive: activation [1] -55.8% | Potency [2] | Potency [6]

CC(CN(C)C)CN1c2ccccc2CCc2ccccc21 (stereo unspecified)
inactive: activation [1] -10% and -21.6% | Potency [2] | Potency [6]

O=c1cc(-c2ccc(O)cc2)oc2cc(O)cc(O)c12
inactive: activation [1] -19.8% and -40.1% | Potency [2] | Potency [6]

CCO/C([O-])=N/c1c[n+](N2CCOCC2)no1
inactive: activation [1] 9.21% and 19.2% | Potency [2] | Potency [6]

CC[C@H]1OC(=O)[C@H](C)[C@@H](O[C@H]2C[C@@](C)(OC)[C@@H](O)[C@H](C)O2)[C@H](C)[C@@H](O[C@@H]2O[C@H](C)C[C@H](NC)[C@H]2O)[C@](C)(O)C[C@@H](C)CN(C)[C@H](C)[C@@H](O)[C@]1(C)O
inactive: activation [1] -4.2% | Potency [2] | Potency [6]
